Each structure is given as a SMILES string. Counter-ions that a name gives are not always drawn. ± gives the standard deviation of the averaged measurements. A value given as a limit tells only on which side of the number the result lay.

The subject of this test is Toxoplasma gondii RH (in HFF). Kind of test: parasite growth relative to the screen mean (all compounds = 100%); higher = less inhibition of parasite growth. The conditions noted are these: 5 µM; 72 h; oxygen 21 %. The method, boiled down: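 RH β-Gal–GFP Toxoplasma at MOI 1:5 was used to infect confluent human foreskin fibroblasts in 96-well plates within 2 h of pin-transferring compounds to 5 µM final. After 72 h at 21% O2, parasite number was determined by CPRG β-Gal assay against standard curves on the same plate. Growth is relative to the screen mean and averaged over two screens, with all compounds = 100%.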
`Cn1cnnc1Sc1c([N+](=O)[O-])ncn1C` gave a parasite growth of 131 ± 11%. With `CCCCC[C@H](O)/C=C/[C@H]1[C@H](O)CC(=O)[C@@H]1CCCCCCC(=O)O` [Alprostadil] the figure was 140 ± 6%; with `S=C(S)N1CCCC1` [Pyrrolidinedithiocarbamate ammonium], under 0%. `COc1ccc(C2CC(c3c(O)cc(C)oc3=O)=NCCS2)c(OC)c1` (configuration not stated) had a parasite growth of 69.6 ± 9.3%. The compound `COC(=O)[C@@H]1[C@H]2C[C@H]3c4[nH]c5ccccc5c4CCN3C[C@@H]2CC[C@@H]1O` [Yohimbine hydrochloride] showed a parasite growth of 184 ± 33%. The compound `COc1ccc(Cl)cc1NC(=O)Nc1cc(C)nc2ccccc12` had a parasite growth of 52.7 ± 30%. Turning to `CC#C[C@]1(O)CC[C@H]2[C@@H]3CCC4=CC(=O)CCC4=C3[C@@H](c3ccc(N(C)C)cc3)C[C@@]21C` [Mifepristone], the parasite growth was found to be 135 ± 14%. `CCn1c(=O)[nH]c2cc(Cl)c(Cl)cc21` showed a parasite growth of 89.8 ± 61%. The figure for `CCN(CC)CC1CCCCN1CC(=O)N1c2ccccc2C(=O)Nc2cccnc21` (configuration not stated) is 146 ± 36%; for `CC(=O)N(O)[C@@H]1c2cc(C#N)ccc2OC(C)(C)[C@H]1O` it is 92.8 ± 30%. Consider `Cn1nnc2c(C(N)=O)ncn2c1=O` [Temozolomide], for which the parasite growth stood at 89.4 ± 4.9%.

`CC(C)C[C@H](NC(=O)N1CCCCCC1)C(=O)N[C@H](Cc1cn(C)c2ccccc12)C(=O)N[C@H](Cc1ccccn1)C(=O)O`: the parasite growth was 98.9 ± 45%. `COc1cc2c(cc1OC)-c1c/c(=N\c3c(C)cc(C)cc3C)n(C)c(=O)n1CC2` [Trequinsin hydrochloride] returned a parasite growth of 124 ± 37%. Turning to `CN(CCc1ccc(Cl)c(Cl)c1)CC(O)COc1ccc(NS(C)(=O)=O)cc1` (configuration not stated), the parasite growth is 58.1 ± 4.3%. `OC(CCCN1CCN(c2ncc(F)cn2)CC1)c1ccc(F)cc1` (configuration not stated) displayed a parasite growth of 64.6 ± 30%. In turn, `CC(C)NC[C@H](O)COc1ccc(CC(N)=O)cc1` [S-(-)-Atenolol] yielded a parasite growth of 149 ± 12%.

Regarding `NC(N)=Nc1ccc(Cl)cc1` [4-Chlorophenylguanidine hydrochloride], the parasite growth was 125 ± 3.5%. Compound `C#CCN1C(C)=C(C(=O)OC)C(c2cccc([N+](=O)[O-])c2)C(C(=O)OCC)=C1C` (configuration not stated) registered a parasite growth of 157 ± 2.2%.

`CCCC(=O)Nc1ncnc2c1ncn2[C@@H]1O[C@@H]2COP(=O)(O)O[C@H]2[C@H]1OC(=O)CCC` [Dibutyryl-cAMP, sodium salt] displayed a parasite growth of 125 ± 23%. The compound `N#C/C(=C\c1ccc(O)c(O)c1)C(=O)NCc1ccccc1` had a parasite growth of 148 ± 13%. The compound `CNCCC(Oc1ccc(C(F)(F)F)cc1)c1ccccc1` (configuration not stated) [Fluoxetine hydrochloride] yielded a parasite growth of 20.9 ± 8.2%. For `NCCCCNCCCN` [Spermidine trihydrochloride], the parasite growth was 90.6 ± 7.8%.

The values above are taken from the supplement of paper PMC4894684.
